Source: PubChem (The Scripps Research Institute Molecular Screening Center)
Hits are enriched below; roughly 3.5% of the tested compounds scored in any of these assays.
GPR151 ag = activates the human receptor GPR151; AID 1508602; hit rate 1% among 650,000; PathHunter beta-arrestin GPR151 cells, luminescence; Q8TDV0; activation, % at 11.2 µM; in the data active = activation above about 4.9%;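 also: 0% = median of compound wells and 100% = cells with positive control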
Target sequence (Q8TDV0 whole entry, looked up): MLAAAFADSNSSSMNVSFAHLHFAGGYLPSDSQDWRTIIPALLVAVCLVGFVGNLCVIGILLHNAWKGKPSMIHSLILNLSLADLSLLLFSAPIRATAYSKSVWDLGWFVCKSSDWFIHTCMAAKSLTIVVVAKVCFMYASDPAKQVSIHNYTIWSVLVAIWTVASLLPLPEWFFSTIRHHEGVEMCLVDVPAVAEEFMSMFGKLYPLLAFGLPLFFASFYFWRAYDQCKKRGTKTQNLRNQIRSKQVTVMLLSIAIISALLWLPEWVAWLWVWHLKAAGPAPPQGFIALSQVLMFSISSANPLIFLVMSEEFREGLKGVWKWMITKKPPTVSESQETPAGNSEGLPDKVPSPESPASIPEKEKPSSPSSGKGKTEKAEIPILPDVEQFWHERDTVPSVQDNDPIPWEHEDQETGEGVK
FBW7 activator = human FBW7 E3 ligase activation, primary screen. Q969H0. AlphaScreen FBW7–phospho-cyclin E peptide binding, activator screen. normalized activity (activation), % at 26.1 µM. hit rate 0.13% among 650,000. AID 1259310; in the data active = normalized activity above about 1.9%;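 also: purified mutant Fbw7 with reduced substrate affinity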
TEAD-YAP block = TEAD-YAP interaction inhibition. hit rate 1.4% among 640,000. HEK-TIYL cells, TEAD-Gal4/YAP UAS-luciferase luminescence. inhibition, % at 9.12 µM; in the data active = inhibition above about 32%;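 also: 0% = median of test compound wells and 100% = reference inhibitor wells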
MITF inh = blocks human microphthalmia-associated transcription factor | inhibition, % at 2.6 µM | O75030 | AlphaScreen MITF homodimerization, bead proximity signal | hit rate 0.91% among 650,000; in the data active = inhibition above about 50%;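 also: 0% = vehicle wells with protein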
MITF confirm = confirmation of human MITF inhibitors | shares compounds with MITF inh | AlphaScreen MITF homodimerization, biotin/His-MITF beads | inhibition, % at 2.6 µM | hit rate 16% among 4,700 | AID 1259372;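 active = inhibition above a cutoff derived from the DMSO control wells, cut at about 28% in these data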;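 also: 0% = MITF dimer wells with DMSO only; inhibitors lower the bead chemiluminescence by keeping MITF from dimerizing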
AS interf DR = optically interferes with AlphaScreen signal in dose response; shares compounds with MITF inh; AlphaScreen optical interference counterscreen, cell-free; IC50, µM; hit rate 6% among 480; AID 1259373; call rule not given here
AlphaScreen intf2 = counter-screen: compounds optically interfering with AlphaScreen. shares compounds with MITF inh. LysRS AlphaScreen counterscreen, signal interference, triplicate. inhibition, % at 2.6 µM. hit rate 7.6% among 4,700. AID 1259376;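 active = inhibition above a cutoff derived from the DMSO control wells, cut at about 30% in these data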
* = called active by the depositor.

Results for Cc1ccc(C2C=C(c3ccccc3)Nc3nc(NC(=O)c4ccco4)nn32)cc1 (centres undefined) ?
GPR151 ag: 1; FBW7 activator: 0; TEAD-YAP block: 0; MITF inh: 11

How did CC(NC(=O)CNCc1ccccn1)c1ccccc1 (centres undefined) do in these assays?
GPR151 ag: 0; FBW7 activator: -1; TEAD-YAP block: 4; MITF inh: 74*; MITF confirm: 25; AlphaScreen intf2: 100*

What do the screens show for `CCN1CCN(CC(=O)N/N=C/c2ccc(C(C)C)cc2)CC1`?
GPR151 ag: 1; FBW7 activator: 0; TEAD-YAP block: -4; MITF inh: 52*; MITF confirm: 2; AlphaScreen intf2: 7

How did COc1ccc(C(=O)N2CCN(Cc3cc(OC)c(OC)c(OC)c3)CC2)cc1 do in these assays?
GPR151 ag: -1; FBW7 activator: 1; TEAD-YAP block: -9; MITF inh: 72*; MITF confirm: 5; AlphaScreen intf2: -1

How did CC1CCN(C(=O)N2c3ccccc3Sc3ccccc32)CC1 do in these assays?
GPR151 ag: 1; FBW7 activator: 0; TEAD-YAP block: -4; MITF inh: 12

How did OC(CNCCNc1cccc2ccccc12)COCc1ccc(Cl)cc1 (centres undefined) do in these assays?
GPR151 ag: -1; FBW7 activator: 0; TEAD-YAP block: -2; MITF inh: 53*; MITF confirm: -5; AlphaScreen intf2: 1

What do the screens show for `Cc1[nH]c2ccccc2c1SCc1ccccc1F`?
GPR151 ag: 1; FBW7 activator: 0; TEAD-YAP block: -1; MITF inh: -11

How did COc1cc(C(=O)Nc2cccc(-c3nc4ncccc4o3)c2)ccc1OCc1ccc(Cl)cc1 do in these assays?
GPR151 ag: 0; FBW7 activator: 0; TEAD-YAP block: 6; MITF inh: 13

How did COc1ccc(CN2CCCC(C(=O)N3CCCCC3)C2)c(OC)c1OC (centres undefined) do in these assays?
GPR151 ag: 0; FBW7 activator: 0; TEAD-YAP block: 8; MITF inh: 75*; MITF confirm: -14; AlphaScreen intf2: -11

Results for CC1=CC(C)(C)NC(=S)N1c1cc(Cl)cc(Cl)c1 ?
GPR151 ag: -1; FBW7 activator: 0; TEAD-YAP block: -4; MITF inh: 58*; MITF confirm: 10; AlphaScreen intf2: 18

How did CC1(C)CC(=O)C(C=NCc2cccc(F)c2)=C(O)C1 do in these assays?
GPR151 ag: 1; FBW7 activator: 0; TEAD-YAP block: 5; MITF inh: 6

What do the screens show for `O=C(/C=C/c1ccco1)Nc1nnc(-c2ccco2)s1`?
GPR151 ag: 0; FBW7 activator: 0; TEAD-YAP block: 30; MITF inh: 52*; MITF confirm: 57*; AS interf DR: >6.5; AlphaScreen intf2: 8

What do the screens show for `Cc1nnc(CNC(=O)c2ccc(-n3cccc3)cc2)o1`?
GPR151 ag: 1; FBW7 activator: 0; TEAD-YAP block: 12; MITF inh: 55*; MITF confirm: 55*; AS interf DR: >6.5; AlphaScreen intf2: 16

What do the screens show for `O=c1nc(SCc2ccccc2)c2c(n1CCCO)CCCC2`?
GPR151 ag: -1; FBW7 activator: 0; TEAD-YAP block: 2; MITF inh: 80*; MITF confirm: -3; AlphaScreen intf2: 5

How did CNS(=O)(=O)c1cccc(C(=O)OCC(=O)c2cc(C)n(Cc3ccco3)c2C)c1 do in these assays?
GPR151 ag: -1; FBW7 activator: 1; TEAD-YAP block: -27; MITF inh: -5

What do the screens show for `O=C1Nc2c(C(=O)O)cccc2C1=O`?
GPR151 ag: -3; FBW7 activator: 0; TEAD-YAP block: 2; MITF inh: 71*; MITF confirm: 68*; AS interf DR: >7.9; AlphaScreen intf2: 10

What do the screens show for `CCCc1nnc(NC(=O)Cc2ccc(F)cc2)s1`?
GPR151 ag: 0; FBW7 activator: 0; TEAD-YAP block: 6; MITF inh: 8

How did CN1CCC(N(C)Cc2cccc(F)c2)CC1 do in these assays?
GPR151 ag: 0; FBW7 activator: 0; TEAD-YAP block: -4; MITF inh: 59*; MITF confirm: -1; AlphaScreen intf2: 3

How did COc1ccc(C/C(C)=N/Nc2nc3ccccc3[nH]2)cc1 do in these assays?
GPR151 ag: -1; FBW7 activator: 0; TEAD-YAP block: -45; MITF inh: 67*; MITF confirm: 16; AlphaScreen intf2: 38*

What do the screens show for `COc1cc(C(=O)NNC(=O)c2ccc(C(C)(C)C)cc2)cc(OC)c1OC`?
GPR151 ag: 0; FBW7 activator: 0; TEAD-YAP block: -3; MITF inh: -6

How did Cc1cccc(C(=O)N(c2ccc(C)c(C)c2)C2C=CS(=O)(=O)C2)c1 (centres undefined) do in these assays?
GPR151 ag: 0; FBW7 activator: 0; TEAD-YAP block: -10; MITF inh: -4

What do the screens show for `COc1cccc(CN2CCN(C(=O)c3ccco3)CC2)c1OC`?
GPR151 ag: 0; FBW7 activator: 0; TEAD-YAP block: -5; MITF inh: 57*; MITF confirm: 8; AlphaScreen intf2: 18

How did CCOC(=O)Cn1c(=NC(=O)c2cc(=O)c3ccccc3o2)sc2cc(OC)ccc21 do in these assays?
GPR151 ag: 1; FBW7 activator: 0; TEAD-YAP block: -7; MITF inh: 8

Results for O=C(NCC(c1cccs1)S(=O)(=O)c1ccc(Cl)cc1)c1ccco1 (centres undefined) ?
GPR151 ag: 2; FBW7 activator: 2; TEAD-YAP block: -3; MITF inh: 70*; MITF confirm: 59*; AS interf DR: >6.6; AlphaScreen intf2: -15

Results for Cc1cccc(C)c1NC(=O)COC(=O)c1ccccn1 ?
GPR151 ag: 0; FBW7 activator: 0; TEAD-YAP block: 11; MITF inh: -338

Results for CCOC(=O)c1c(NC(=O)CN2CCN(CC)CC2)sc(C)c1C ?
GPR151 ag: -1; FBW7 activator: 0; TEAD-YAP block: 5; MITF inh: 86*; MITF confirm: 6; AlphaScreen intf2: 2

How did Cc1ccc(OCCOCCN2CCN(C)CC2)c([N+](=O)[O-])c1 do in these assays?
GPR151 ag: 0; FBW7 activator: 0; TEAD-YAP block: -7; MITF inh: 87*; MITF confirm: 18; AlphaScreen intf2: 26

How did CCCOC(=O)CSC1=C(C#N)C(c2ccc3c(c2)OCO3)CC(=O)N1 (centres undefined) do in these assays?
GPR151 ag: 3; FBW7 activator: 0; TEAD-YAP block: 1; MITF inh: -2

Results for Cc1ccc(OCCCN2CCNCC2)c(Br)c1 ?
GPR151 ag: -1; FBW7 activator: 0; TEAD-YAP block: -17; MITF inh: 69*; MITF confirm: 8; AlphaScreen intf2: -3

How did N#CC1=C(N)Oc2c(c(=O)[nH]c3ccccc23)C1c1ccc([N+](=O)[O-])cc1 (centres undefined) do in these assays?
GPR151 ag: 0; FBW7 activator: 0; TEAD-YAP block: -6; MITF inh: 7
